Measurements reported in PubChem BioAssay AID1347426 (Functional Genomics Laboratory (NCATS/FGL), 2020).
In all, about 31,000 sequences went through this assay and about 1,400 (4.5%) were called active.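 How the source made its calls: active means median seed-adjusted z-score above 1 or below -1; inactive means the rest.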 Only a selection was taken, and actives are over-represented in it overall.

experiment: Novel Modifiers of Survival Motor Neuron (SMN) Protein: Gene Identification via Genome-wide siRNA Screen; conditions: HEK293T SMN2-luciferase reporter, siRNA knockdown, 72 h; actives lie on both sides
Description: Spinal muscular atrophy (SMA) is the most common neuromuscular autosomal recessive disorder and one of the leading genetic causes of infant death. SMA results from mutations inducing loss of function or deletion in the survival of motor neuron-1 gene (SMN1), leading to deficiency of the survival motor neuron (SMN) protein. Although a second nearly identical gene, SMN2, is retained in humans, its expression primarily produces an aberrantly spliced isoform that is largely unstable and quickly degraded. We performed a genome-wide RNAi screen using a cell-based reporter assay to identify genes and pathways that modulate SMN protein stability. The screen identified over 200 genes that led to the greatest increase or decrease in luciferase expression.
Using HEK293T cells stably expressing a luciferase reporter that combines the promoter and splicing based cassettes in tandem with the major portion of the native SMN2 cDNA with luciferase, we performed a genome-wide RNAi screen to identify modulators of SMN protein levels. Luciferase is expressed when full-length SMN protein is generated with luminescence signal proportional to SMN protein levels. Our luciferase-based reporter assay was used to screen Ambion Silencer Select Human Druggable Genome siRNA library (10418 genes, 3 unique siRNAs per gene) using lipid-based reverse transfection.
Briefly, 1 pmol of each siRNA was spotted to a well of a 384-well plate (Corning, Corning, NY) and 20 microL of serum-free DMEM containing […] of Lipofectamine RNAiMax (Life Technologies, Carlsbad, CA) was then added to each well. Transfected cells were maintained at 37 degrees C in 5% CO2 for 72 hours, 20 microL of ONE-Glo Reagent (Promega) was added to wells for luciferase quantification. Raw luminescence reads were normalized to Ambion(R) Silencer(R) Negative Control #2 siRNA, then log10 transformed. A robust statistical measure of median absolute deviation (MAD) to standardize siRNA activities from each screen. Common Seed Analysis was used to help prioritize clean hits as opposed to those appearing to arise from seed based off-target effects. Candidate modulators were defined as the genes having a MAD score greater than 1.0 or less than -1.0.

Sequence	median seed-adjusted z-score
GAAACUUUCAUUACGUAUATT against SNX7	0.146 (inactive)
UGACUUUCCUCUCUACGGUTT against SLC10A3	-0.25 (inactive)
UCCUCUAAAAAUUACAGUATT against TUBB2A	1.03 (active)
GGAUUACAGGAGACCCAUATT against FUBP1	-1.52 (active)
GCAGUUUCAGGGUAUGAAATT against LGMN	0.391 (inactive)
GCGGCAAGGGUUUCAAGCATT against FIZ1	0.154 (inactive)
GGAUCGACCCAACCUAUGUTT against XYLT2	0.148 (inactive)
CUUUCAUCUCUAAAACUGATT against LHX3	0.622 (inactive)
UCAAGCAUGUGGUCCUGUATT against AIP	0.529 (inactive)
CAUUCCCUGUUGUAAUCAATT against MDH1	-0.154 (inactive)
CAAGAUCUAUGAUAAGGAUTT against GUCA1B	0 (inactive)
GCGUUAUCCUCACCUUCAATT against G6PD	0.593 (inactive)
GAAGAGUUACUACAGUAAATT against MYT1	-0.292 (inactive)
ACUAGCCUGUGGAGCAAGATT against HBE1	-0.425 (inactive)
GCAAGAGUCGUUCACCAGATT against MGMT	-0.0549 (inactive)
GGCAGAACCUAUACCAGAATT against MED6	-2.15 (active)
GGGUGAUCGAGGACCCAAATT against COL8A1	-0.848 (inactive)
CUCUAGGAGUGACCACGAATT against LYPLAL1	-0.425 (inactive)
GCAGCAUUAUAGUCGUAUUTT against PRSS7	0.0614 (inactive)
GUACUUCCAUAGACAGGAATT against CECR1	0.00187 (inactive)
GUGUUUUUGUAGUUACCUATT against TSEN34	0.918 (inactive)
CCACCGAUGAGAUUACCUUTT against STS	-0.392 (inactive)
GGAAUGCUCCAAAAUGGGATT against FKBP1B	-0.561 (inactive)
AGUGGACAACAGAACAAUATT against SNRPG	-3.09 (active)
CAACUUCCACUGUUUCCGATT against RRAGC	-0.557 (inactive)
CACAUUAAAGUGUAAAGAATT against PIP3-E	0.676 (inactive)
GCUUACUAGUUUGAACGGATT against SPATA5	-1.04 (active)
CCACUCUCAUCAAAUCCGATT against MLL2	-2.11 (active)

Sequence	median seed-adjusted z-score
GGACAAUGUUGGGAAUAGATT against GPATCH2	0.0828 (inactive)
CCUUACCUGUAAACAGAGATT against ESR2	-1.1 (active)
GCAUCACACUCACCAACUATT against GPR124	0.00658 (inactive)
AAGAGUCAGUUUUCAGAUATT against CHID1	0.199 (inactive)
GGGAAGCUAUGCGAAAUUATT against RBPJ	-0.452 (inactive)
CAUCCGAUCUGAUAGGUCUTT against EFEMP1	0.0157 (inactive)
GAAAACCCUUGUAAGUAUATT against ZNF354A	0.401 (inactive)
CAUGUUCACUGCUACCGAUTT against LPP	-0.103 (inactive)
GGAGUUCAUCCGUCAAGUUTT against BIRC3	-0.644 (inactive)
CAUGCAGCCUUAAGCCUCATT against ILKAP	0 (inactive)
GUAACUGCAUUCAACUUGATT against OSMR	0.548 (inactive)
CAAGCUACGUAGAGAUCUATT against KIFC1	0.0417 (inactive)
GCAGCUCCGAAUUCAGGAATT against TFE3	-0.0442 (inactive)
CAAGAGCACCGGUAAGGAATT against HSPA2	-0.0343 (inactive)
UGAGAUCGCUGUCAUGUUATT against PSMD10	0.265 (inactive)
GGACCAGUCUGCCUAUGUATT against NXF5	-0.396 (inactive)
CCAUCGAGUUCAUCGAUAATT against DUSP8	-0.0326 (inactive)
CGAUGGAGAUCAACGUGAATT against UBE2E2	-1.77 (active)
AGAGCAUUGGGUACACCAATT against COL6A2	0.0119 (inactive)
GAUGCGCACUCAGUCCUUATT against MLLT4	-0.0762 (inactive)
GAGGCUUCAUUUUAGAAGATT against XPA	2.03 (active)
GCUUUGAGGAAAAUCCGAATT against SLC26A3	-0.506 (inactive)
CUGUCGCUGUCUGACCAGATT against ESRRA	-0.833 (inactive)
GGGUAAACGAUUCCAGCAATT against N-PAC	0.0542 (inactive)
GGUUCUCUUGCAUUACUUUTT against GLP2R	0.492 (inactive)
GGAGGAGAUAGGCACUGAATT against TIGD3	0.486 (inactive)
GGGUGAAGUCUCUCAAGAATT against LLGL1	-1.13 (active)
